Assay results published in PubChem BioAssay AID560 (The Scripps Research Institute Molecular Screening Center, 2006).
The whole screen tested about 65,000 compounds, of which about 980 (1.5%) were called active. Only a selection was taken, and actives are over-represented in it overall. Unmarked numbers belong to inactive results.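 The calls were made as follows: active = activation above the mean of all tested compounds plus 3 SD (cut at about 49% in these data); inactive = the rest.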

target: Nuclear receptor ROR-alpha (Homo sapiens) (UniProt P35398); test: activators of orphan receptor RORA, primary screen, cell-based, luminescence (AID 560); details: CHO-K1 Gal4-RORA LBD luciferase reporter, at 10 µM, hits give high values, percent increase over mock-subtracted basal signal;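 also: 0% = DMSO-treated RORA cells and 100% = added signal equal to DMSO minus mock-transfected cells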
Sequence (P35398 whole entry, looked up, the tested form may be a part): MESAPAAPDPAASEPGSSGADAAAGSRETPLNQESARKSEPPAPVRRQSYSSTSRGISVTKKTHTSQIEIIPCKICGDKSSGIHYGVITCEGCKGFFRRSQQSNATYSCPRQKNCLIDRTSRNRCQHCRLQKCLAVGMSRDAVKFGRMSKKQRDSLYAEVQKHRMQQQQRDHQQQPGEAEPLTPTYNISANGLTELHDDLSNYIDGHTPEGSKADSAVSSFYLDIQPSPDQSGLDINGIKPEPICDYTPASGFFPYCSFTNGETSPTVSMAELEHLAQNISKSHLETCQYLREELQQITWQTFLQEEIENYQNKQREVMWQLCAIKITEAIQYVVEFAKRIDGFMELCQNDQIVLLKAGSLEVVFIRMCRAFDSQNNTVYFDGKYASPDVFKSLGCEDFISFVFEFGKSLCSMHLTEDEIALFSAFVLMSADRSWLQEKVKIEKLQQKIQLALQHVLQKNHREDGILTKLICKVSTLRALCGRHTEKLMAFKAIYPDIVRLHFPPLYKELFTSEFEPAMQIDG

Row | SMILES | activation
1 | CCOC(=O)c1csc(NC(=O)c2ccc(S(=O)(=O)N3CCCC3)cc2)n1 | 8.6%
2 | O=S(=O)(NCc1ccccn1)c1ccc(Br)s1 | -0.5%
3 | CC(=O)Nc1ccc(NS(=O)(=O)c2cc(C)sc2C)cc1 | -3%
4 | CCS(=O)(=O)n1nc(-c2ccc(OC)cc2)nc1SC | 52.4% (active)
5 | Cn1cccc1C(=O)Nc1nccs1 | 12.1%
6 | CCOc1cc(C(=O)Nc2ncccn2)cc(OCC)c1OCC | -3.1%
7 | Cn1c(COc2ccc(Cl)cc2)nc2ccccc2c1=O | 7.3%
8 | Cn1c(SCC(=O)OC2CCCCC2)nnc1-c1ccc(S(=O)(=O)N2CCCC2)cc1 | -7.4%
9 | COc1ccc(O)c(C(=O)c2cnc3onc(C(C)C)c3c2)c1 | 12.5%
10 | O=C(NCc1cn2ccsc2n1)Nc1cccc(Cl)c1 | 45.8%
11 | O=C(Nc1ccc(Cl)cc1)c1ccsn1 | 59.5% (active)
12 | CCN(CC)C(=O)CSc1nnc(-c2cnccn2)n1-c1ccc(C)cc1 | 12%
13 | O=C(CN1CCN(c2ccccn2)CC1)NCc1cccs1 | 1.8%
14 | Cc1ccc(CN2C(=O)CCC2C(=O)NCCCN2CCCCC2C)cc1 (stereo not drawn) | 13.7%
15 | COc1ccc(OC)c(N=Cc2c(O)[nH]c3ccccc23)c1 | -14.1%
16 | COC(=O)C1=C(C)Nc2ncnn2C1c1ccco1 (stereo not drawn) | -4.4%
17 | COc1cccc(CNC(=O)C2CCN(S(=O)(=O)c3cccc4cccnc34)CC2)c1 | -6.7%
18 | CC(=NCC1CCCO1)c1c(O)[nH]c(=O)[nH]c1=O (stereo not drawn) | 2.9%
19 | COc1cc(OC)c(C(=O)Nc2ccc(N(C)C)cc2)cc1OC | 58.1% (active)
20 | CC(=O)N1CC2(C)CN(C(C)=O)CC(C)(C1)C2=O | -2%
21 | COC(=O)c1cc(C(=O)OC)cc(N2C(=O)CC(N3CCN(c4ccccc4)CC3)C2=O)c1 (stereo not drawn) | 15.5%
22 | Cc1ccsc1-c1nc(CSCC(=O)NCCN2CCCC2)c(C)o1 | 4.3%
23 | CCCCOc1ccc(-c2ncc(C(=O)OCC)c(N)n2)cc1 | 59.3% (active)
24 | Cc1c(NC(=O)c2coc(=O)c(Br)c2)c(=O)n(-c2ccccc2)n1C | -0.3%
25 | Cn1c(SCc2nc3ccccc3s2)nnc1-c1ccc2c(c1)OCO2 | 37.8%
26 | COc1cccc2sc(Nc3nc(C)c(C(C)=O)s3)nc12 | 39.6%
27 | Cn1c(SCc2c(F)cccc2Cl)nnc1-c1cnccn1 | 62.8% (active)

Row | SMILES | activation
28 | Cc1ccc(NC(=O)CN2CCC3(O)CCCCC3C2c2ccc3c(c2)OCO3)c(C)c1 (stereo not drawn) | 11.9%
29 | O=c1[nH][nH]c(=O)c2cc(N3CCCC3)ccc12 | 1.1%
30 | O=C(Nc1ccc(Oc2ccccc2)cc1)c1ccco1 | 22.9%
31 | CCOc1ccccc1NC(=O)Nc1cc(OC)ccc1OC | -19.1%
32 | O=C(COc1ccccc1)N1CCc2ccccc2C1 | 18.5%
33 | CCn1cc(C(=O)NCC2CCCO2)c(=O)c2cc(S(=O)(=O)N3CCCCC3)ccc21 (stereo not drawn) | -5.2%
34 | O=C(Nc1ccon1)c1cccc(Cl)c1 | -2.3%
35 | CCCCSc1nnc(-c2ccc(C)cc2)o1 | 23.4%
36 | Cc1noc(NS(=O)(=O)c2ccc(NC(=O)C34CCC(CC3)C4)cc2)c1C | 11.6%
37 | O=C(CN1C(=O)COc2ccccc21)NCCN1CCc2ccccc2C1 | 20.9%
38 | O=C(NCc1ccccn1)Nc1ccc(F)cc1 | 28.4%
39 | CC(=O)c1nc(N2C(=O)C3CC=C(C)CC3C2=O)sc1C (stereo not drawn) | 1.8%
40 | Cc1cc(NC(=O)c2cc(-c3cccs3)on2)nn1Cc1ccc(Cl)cc1 | 27.5%
41 | COc1ccc(-c2noc(-c3cccc(OC)c3OC)n2)cc1OC | 89.8% (active)
42 | O=C(C1CCC1)N1CCc2cc(S(=O)(=O)NCc3cccnc3)ccc21 | 16.4%
43 | COc1ccc(-n2c(SC)nc(O)cc2=O)cc1 | -8.4%
44 | Cc1ccsc1C(=O)OCC(=O)c1cc(C)n(CC2CCCO2)c1C (stereo not drawn) | -85.1%
45 | O=C(CSc1nnc(-c2cccs2)n1-c1ccccc1)NCc1ccco1 | 11.1%
46 | Cc1cc2nc(-c3ccc(NC(=O)c4cccnc4)cc3)oc2cc1C | 71.6% (active)
47 | COC(=O)c1sc(NC(=O)c2ccc(OC)cc2OC)nc1C | -38.1%
48 | CCN1C(=O)/C(=C2\SC(N3CCCCC3)=NC2=O)c2ccccc21 | 84.9% (active)
49 | CCN(CC)S(=O)(=O)c1cc(C(=O)Nc2ccccn2)ccc1C | 59.6% (active)
50 | C=C(C)Cn1c(SCC(=O)NCc2ccco2)nc2sc3c(c2c1=O)CCC3 | -4%
51 | CC(=O)Nc1cccc(-c2cnc3ccccc3n2)c1 | 72.9% (active)
52 | Cc1nnc(SCC(=O)Nn2cnnc2)s1 | 2.5%
53 | COc1cc(C(=O)Nc2nccs2)cc(OC)c1OC | -15.9%
